High-throughput results: PubChem, National Center for Advancing Translational Sciences (NCATS)
Sampled rows, rich in hits. Any-hit rate of the full collection: about 3.7%.
Sm TGR block = inhibitors of Schistosoma mansoni thioredoxin glutathione reductase; Q962Y6; Potency, µM (series often up to 114 µM), for the others: at the highest dose activity change, negative = inhibition, usual class: inhibitors; hit rate 3% among 360,000; AID 485364; purified TGR, DTNB reduction, TNB absorbance 405 nm; further: nearly all actives have a fitted effect of over 60% in size
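Kinetic colorimetric format: TGR-catalysed, NADPH-driven DTNB reduction monitored via TNB absorbance. Enzyme dispensed at 20 nM; compound exposure 15 min at room temperature before reaction start.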
TbPYK inhibitor = T. brucei pyruvate kinase inhibition. Potency, µM (top dose mostly 76.8 µM), inactives show at the top dose activity, negative = inhibition, usual class: inhibitors. TbPYK enzyme, Kinase-Glo Plus ATP luminescence, 45 min. hit rate 0.12% among 410,000. AID 624173. Q57TT1; further: nearly all actives have a fitted effect of over 50% in size
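Quantitative HTS: titrated library compounds versus trypanosomal pyruvate kinase in TEA buffer (pH 7.2) containing KCl, MgCl2, BSA and Tween-20. Reactions were initiated with ADP, 130 uM final. Kinase-Glo Plus luminescence was read after 45 min at RT.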
FMDV antiviral = blocks foot and mouth disease virus; FMDV antiviral cell-based qHTS; Potency, µM (doses to about 57.9 µM), inactives show at the top dose activity change, negative = inhibition, hits mostly inhibitors; hit rate 1.2% among 410,000; calls by dose curve; tested in HEK293T cells; further: read-out not given here; nearly all actives have a fitted effect of over 45% in size
RE007 growth inh = less growth of the S. pombe RE007 Vpr strain | S. pombe RE007 Vpr strain, BacTiter-Glo ATP luminescence, 24 h | Potency, µM (series often up to 92.2 µM), for inactives: at the highest dose activity change, negative = less growth, usual class: inhibitors | hit rate 0.21% among 360,000; active means well fitted falling curve with a large enough effect; inconclusive means small, poorly fitted or top-dose-only effect; inactive means no such curve, though single readings can be large or run the other way; further: nearly all actives have a fitted effect of over 50% in size
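Fission yeast strain RE007, carrying one chromosomally integrated HIV-1 vpr copy, was seeded at OD 0.01 in PMG+AL medium with 23 nL pinned compound. After 24 h at 30 °C and 99% humidity, viability was read by BacTiter-Glo luminescence.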
* = called active by the depositor; [ ] = dose if it differs, or a comment. Unless noted, the call rests on the fitted dose curve; in most records, active means well fitted curve in the direction sought with a large enough effect; inconclusive means small, poorly fitted or top-dose-only effect, or another doubt; inactive means no such curve, though single readings can be large; an effect the other way counts as inactive or inconclusive. On the % scale 0 is the no-effect control and ±100 the full control effect; potency means the concentration at half of the fitted maximal effect.

`CN[C@@H]1CCc2[nH]c3ccc(C(N)=O)cc3c2C1` gave TbPYK inhibitor -6%.
O=C(Nc1cc(N2CCOCC2)ncn1)NC1(C(F)(F)F)Oc2ccccc2O1 was read as Sm TGR block 13µM*, TbPYK inhibitor -3%, FMDV antiviral -28% and RE007 growth inh -15%.
`COc1ccc(C(=O)C(CCCCC(CN(C)C)C(=O)c2ccc(OC)cc2)CN(C)C)cc1` (stereo not drawn) gave Sm TGR block -38%, TbPYK inhibitor 5%, FMDV antiviral -9% and RE007 growth inh 4%.
Cc1cccc(-n2nnnc2S(C)(=O)=O)c1 was read as Sm TGR block 2.5µM*, TbPYK inhibitor -8% and FMDV antiviral 25µM*.
For CCOc1cc(/C=N/N=C2/NC(=O)C(CC(=O)O)S2)ccc1OCc1ccc(Cl)cc1Cl (stereo not drawn) the results were TbPYK inhibitor -5%, FMDV antiviral 1% and RE007 growth inh 18%.
Screening Cc1nc2sc(-c3ccccc3)cc2c(=O)n1-n1cccc1 returned Sm TGR block 2%, TbPYK inhibitor -5%, FMDV antiviral -16% and RE007 growth inh -13%.
CCOc1ccc(-n2c(Cc3ccccc3)nnc2SCc2nc(-c3ccccc3OC)no2)cc1 was read as Sm TGR block 4%, TbPYK inhibitor -9% and FMDV antiviral -10%.
`COc1ccc(-c2noc(CN(C)Cc3ccc(C)o3)n2)cc1` gave Sm TGR block 35µM*, TbPYK inhibitor 3%, FMDV antiviral 1% and RE007 growth inh -7%.
CC1=C(c2ccc(C)c(C)c2)S(=O)(=O)N=C1N1CCC(C(=O)NC(C)c2ccccc2)CC1 (stereo not drawn) was read as Sm TGR block -8%, TbPYK inhibitor 1% and FMDV antiviral 18%.
CN(C)CC/C=C1\c2ccccc2COc2ccccc21 was read as Sm TGR block 14µM*, TbPYK inhibitor 8%, FMDV antiviral -19% and RE007 growth inh 3%[18.4 µM].
`O=C(O)c1cccc(Cn2c(Cl)c(/C=N/NC(=O)c3cccc(O)c3)sc2=O)c1` gave Sm TGR block 9%, TbPYK inhibitor -12%, FMDV antiviral 1% and RE007 growth inh -5%.
For Cc1ccc(C)c(NS(=O)(=O)c2c(C)ccc3nsnc23)c1 the results were Sm TGR block 0%, TbPYK inhibitor -1%, FMDV antiviral 3% and RE007 growth inh 11%.
For COC(=O)c1c(OCc2ccccn2)cc(=O)n2c1CCN(Cc1ccc3c(c1)CCCN3C)CC2 the results were FMDV antiviral -18%.
Screening O=C1NC(=O)C(Cc2ccccc2F)(C2CCN(Cc3cccn3-c3cccnc3)CC2)N1 (stereo not drawn) returned FMDV antiviral -9%.
O=C(c1ccc(S(=O)(=O)c2ccc(F)cc2)c([N+](=O)[O-])c1)N1CCCCCC1 was read as Sm TGR block inconclusive, TbPYK inhibitor -7%, FMDV antiviral 13µM* and RE007 growth inh 0%.
O=C(COC(=O)CC(c1ccccc1)c1ccccc1)NCc1ccc(Cl)cc1 was read as Sm TGR block -1%, TbPYK inhibitor 2%, FMDV antiviral 35µM* and RE007 growth inh -1%.
Screening C(=N\N1CCN(C2c3ccccc3-c3ccccc32)CC1)/c1ccncc1 returned Sm TGR block 6%, TbPYK inhibitor -4%, FMDV antiviral 0% and RE007 growth inh -10%.
O=[N+]([O-])c1ccccc1/C=N\Nc1nccs1 was read as Sm TGR block 11%, TbPYK inhibitor -3%, FMDV antiviral -2% and RE007 growth inh 9%.
CN(CCc1ccccn1)C(=O)Nc1ccc(Cl)cc1 was read as Sm TGR block -1%, TbPYK inhibitor -9%, FMDV antiviral 51% and RE007 growth inh -11%.
For S=c1nc(-c2ccccc2)n(CCCN2CCOCC2)c2c1CCCC2 the results were Sm TGR block inconclusive, TbPYK inhibitor 2% and RE007 growth inh -1%.
O=C(NCc1ccco1)c1ccccc1NS(=O)(=O)c1ccc(Cl)s1 was read as Sm TGR block 28µM*, TbPYK inhibitor -16%, FMDV antiviral -24% and RE007 growth inh 2%.
Cc1ccc(-n2ncc(C(=O)NCCCN3CCN(c4cccc(Cl)c4)CC3)c2-n2cccc2)cc1 was read as Sm TGR block 8%, TbPYK inhibitor -4% and FMDV antiviral inconclusive.
CCC(C(=O)Nc1nnc(-c2ccco2)s1)c1ccccc1 (stereo not drawn) was read as Sm TGR block 32µM*, TbPYK inhibitor 4%, FMDV antiviral 1% and RE007 growth inh -13%.
